Results taken from PubChem BioAssay (Tox21).
Several values for one entry are separate records, joined by “and”; a condition that tells them apart may be missing. Equal entries are not always repeated. Inconclusive results are not listed. The source holds several records for some structures; these can differ, active in one and inactive in another. Activity calls are given as the source filed them. The call rests on the fitted dose curve; in most records, active means well fitted curve in the direction sought with a large enough effect in the repeat runs; inconclusive means weak or mixed curves; inactive means no such curve, though single readings can be large; an effect the other way counts as inactive or inconclusive.

Assay: qHTS assay to identify small molecule antagonists of the retinoid acid receptor (RAR) signaling pathway - cell viability counter screen (AID 1159551); further: nearly all actives have a fitted effect of over 35% in size
Conditions: C3RL4 cells viability, ATP luminescence (CellTiter-Glo), 6 h; series mostly up to 92.4 µM; activity change, negative = cytotoxicity: at the top concentration
Method in brief: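 C3RL4 RARE-luciferase cells, 1,000/well, incubated overnight, then dosed with compound plus 1 uM retinol (final). After 6 hr at 37 C, viability read by CellTiter-Glo ATP luminescence following 30 min at room temperature.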
On the % scale 0 is the no-effect control and ±100 the full control effect.

Row | Compound | activity change, negative = cytotoxicity | Potency
1 | CCOP(O)OCC | 0.408% (inactive) | –
2 | N#Cc1ccc(Cl)cc1 | -0.0128% (inactive) | –
3 | CNC(C)Cc1ccccc1OC (stereo not given) | -0.875% [at 42.5 µM] (inactive) | –
4 | O=C(O)C(F)(F)C(F)(F)C(F)(F)C(F)(F)C(F)(F)C(F)(F)C(F)(F)C(F)(F)C(F)(F)F | 1.96% (inactive) | –
5 | C=CC(=O)NCNC(=O)C=C | 5.33% (inactive) | –
6 | COc1c(C(C)(C)C)cc([N+](=O)[O-])c(C)c1[N+](=O)[O-] | -3.26% (inactive) | –
7 | O=[N+]([O-])c1ccc(F)c([N+](=O)[O-])c1 | -4.89% (inactive) | –
8 | CC1(C)[C@H](C=C(Cl)Cl)[C@@H]1C(=O)O[C@@H](C#N)c1cccc(Oc2ccccc2)c1 | -0.605% (inactive) | –
9 | CCCCCC[N+](=O)[O-] | 0.469% (inactive) | –
10 | Nc1ccc([N+](=O)[O-])cc1[N+](=O)[O-] | -3.63% (inactive) | –
11 | CCC(Cl)CCl (stereo not given) | 4.33% (inactive) | –
12 | CC(c1ccc(O)cc1)(c1ccc(O)cc1)c1ccc(O)cc1 | -0.443% (inactive) | –
13 | COC(=O)c1cncn1C(C)c1ccccc1 (stereo not given) | -0.95% [at 42.5 µM] (inactive) | –
14 | Oc1ccc(Cl)c(Cl)c1Cl | -3.38% (inactive) | –
15 | O=C(CBr)c1ccccc1 | 6.47% (inactive) | –
16 | ClP(Cl)(Cl)(Cl)Cl | 2.19% (inactive) | –

Row | Compound | activity change, negative = cytotoxicity | Potency
17 | CCCCN(N=O)C(=N)N[N+](=O)[O-] | -6.9% (inactive) | –
18 | Cc1cc(=O)[nH]o1 | 3.59% (inactive) | –
19 | O=[N+]([O-])c1cc(C(F)(F)F)cc([N+](=O)[O-])c1Cl | 0.164% (inactive) | –
20 | COc1cc(Cl)c(OC)cc1Cl | 2.15% (inactive) | –
21 | CC1C(=O)C[C@]2(C(C)C)C[C@H]12 (stereo not given in full) | 0.407% (inactive) | –
22 | C/C=C/C=O | 4.33% (inactive) | –
23 | CC1CC(CC2CCC(N)C(C)C2)CCC1N (stereo not given) | -3.08% (inactive) | –
24 | ClCc1cccc(Cl)c1 | 2.61% [at 42.5 µM] (inactive) | –
25 | CCn1cc[n+](C)c1 | – | inactive
26 | CCCCCCCCCCOC(=O)c1ccccc1C(=O)OCCCCCCCCCC | 2.5% (inactive) | –
27 | Cc1ccc2ccccc2c1 | 1.41% (inactive) | –
28 | Brc1ccccc1 | -1.74% (inactive) | –
29 | CC(C)N(CCC(C(N)=O)(c1ccccc1)c1ccccn1)C(C)C (stereo not given) | 0.862% [at 42.5 µM] (inactive) | –
30 | CN1C(=O)C(O)N=C(c2ccccc2)c2cc(Cl)ccc21 (stereo not given) | 3.26% (inactive) | –
31 | O=Cc1ccc(Cl)cc1Cl | 0.731% (inactive) | –

Assay: qHTS assay to identify small molecule antagonists of the retinoic acid receptor (RAR) signaling pathway (AID 1159552; further: nearly all actives have a fitted effect of over 50% in size; further: potency means the concentration at half of the fitted maximal effect)
Conditions: C3RL4 RARE luciferase reporter, retinol-stimulated, 6 h; series mostly up to 92.4 µM; activity, negative = inhibition: at the top concentration
Method in brief: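 Cells of the C3RL4 line were seeded, incubated overnight, then dosed with compounds in DMSO followed immediately by retinol (1 uM final). Six hours later luciferase detection reagent went in; signal was measured after 30 min at RT.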

Row | Compound | activity, negative = inhibition | Potency
32 | CCOP(O)OCC | -0.842% (inactive) | –
33 | N#Cc1ccc(Cl)cc1 | 11.3% (inactive) | –
34 | CNC(C)Cc1ccccc1OC (stereo not given) | 3.31% [at 42.5 µM] (inactive) | –
35 | COc1c(C(C)(C)C)cc([N+](=O)[O-])c(C)c1[N+](=O)[O-] | 3.6% (inactive) | –
36 | O=[N+]([O-])c1ccc(F)c([N+](=O)[O-])c1 | -19.3% (inactive) | –
37 | CC1(C)[C@H](C=C(Cl)Cl)[C@@H]1C(=O)O[C@@H](C#N)c1cccc(Oc2ccccc2)c1 | -25.1% (inactive) | –
38 | CCC(Cl)CCl (stereo not given) | 0.869% (inactive) | –
39 | COC(=O)c1cncn1C(C)c1ccccc1 (stereo not given) | 0.984% [at 42.5 µM] (inactive) | –
40 | Oc1ccc(Cl)c(Cl)c1Cl | – | 63.4 µM (active)
41 | O=[N+]([O-])c1cc(C(F)(F)F)cc([N+](=O)[O-])c1Cl | 23.4% (inactive) | –
42 | COc1cc(Cl)c(OC)cc1Cl | -5.57% (inactive) | –
43 | CCBr | 69.2% (inactive) | –
44 | C/C=C/C=O | 66.4% (inactive) | –
45 | ClCc1cccc(Cl)c1 | 20.3% [at 42.5 µM] (inactive) | –
46 | Brc1ccccc1 | 28.6% (inactive) | –
47 | C=CC(=O)OCC(C)O (stereo not given) | 5.09% (inactive) | –
48 | CC(C)N(CCC(C(N)=O)(c1ccccc1)c1ccccn1)C(C)C (stereo not given) | -0.142% [at 42.5 µM] (inactive) | –
49 | CN1C(=O)C(O)N=C(c2ccccc2)c2cc(Cl)ccc21 (stereo not given) | – | 63.3 µM (active)

Assay: qHTS assay to identify small molecule agonists of the retinoic acid receptor (RAR) signaling pathway (AID 1159553)
Conditions: C3RL4 RARE luciferase reporter, agonist, 6 h; series mostly up to 73.3 µM; activation: at the top concentration
Method in brief: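 C3RL4 RARE-luciferase cells were seeded at 1,000/well and grown overnight at 37 C, then exposed to compounds for 6 hr at 37 C, 5% CO2. Luciferase reagent was added and luminescence was read after 30 min at room temperature.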

Row | Compound | activation
50 | Cl/C=C\Cl | 6.36% (inactive)
51 | CCOP(O)OCC | 7.91% (inactive)
52 | O=C(O)C(F)(F)C(F)(F)C(F)(F)C(F)(F)C(F)(F)C(F)(F)C(F)(F)C(F)(F)C(F)(F)F | 6.04% (inactive)
53 | C=CC(=O)NCNC(=O)C=C | 0.738% (inactive)
54 | COc1c(C(C)(C)C)cc([N+](=O)[O-])c(C)c1[N+](=O)[O-] | -1.83% (inactive)
55 | CC(c1ccc(O)cc1)(c1ccc(O)cc1)c1ccc(O)cc1 | -11% (inactive)
56 | COC(=O)c1cncn1C(C)c1ccccc1 (stereo not given) | 0.604% (inactive)
57 | CCCCN(N=O)C(=N)N[N+](=O)[O-] | -6.42% [at 94.8 µM] (inactive)
58 | O=[N+]([O-])c1cc(C(F)(F)F)cc([N+](=O)[O-])c1Cl | -5.82% [at 94.8 µM] (inactive)
59 | COc1cc(Cl)c(OC)cc1Cl | -1.46% (inactive)
60 | CC1C(=O)C[C@]2(C(C)C)C[C@H]12 (stereo not given in full) | 9.01% (inactive)
61 | C/C=C/C=O | -0.369% (inactive)
62 | CC1CC(CC2CCC(N)C(C)C2)CCC1N (stereo not given) | -6.73% [at 94.8 µM] (inactive)
63 | ClCc1cccc(Cl)c1 | 0.0632% (inactive)
64 | CC(C)N(CCC(C(N)=O)(c1ccccc1)c1ccccn1)C(C)C (stereo not given) | 2.16% (inactive)
65 | CN1C(=O)C(O)N=C(c2ccccc2)c2cc(Cl)ccc21 (stereo not given) | -7.57% [at 94.8 µM] (inactive)

Assay: qHTS assay to identify small molecule antagonists of the estrogen related receptor (ERR) signaling pathway from Tox21 library - cell viability counter screen (AID 1224834); further: nearly all actives have a fitted effect of over 30% in size; further: potency means the concentration at half of the fitted maximal effect
Conditions: ERR reporter cells viability, CellTiter-Fluor, 17.5 h; series mostly up to 92.4 µM; viability change, negative = cytotoxic: at the top concentration
Method in brief: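 ERR reporter cells, 2,000 per well, rested 6 h, then exposed to compound in DMSO for 17.5 hours at 37 C. Viability read as fluorescence after 30 min with CellTiter-Fluor.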

Row | Compound | viability change, negative = cytotoxic | Potency
66 | Cl/C=C\Cl | -0.466% (inactive) | –
67 | CCOP(O)OCC | -1.3% (inactive) | –
68 | N#Cc1ccc(Cl)cc1 | 0.752% (inactive) | –
69 | CNC(C)Cc1ccccc1OC (stereo not given) | 7.35% [at 42.5 µM] (inactive) | –
70 | O=C(O)C(F)(F)C(F)(F)C(F)(F)C(F)(F)C(F)(F)C(F)(F)C(F)(F)C(F)(F)C(F)(F)F | 0.1% (inactive) | –
71 | C=CC(=O)NCNC(=O)C=C | 2.43% (inactive) | –
72 | COc1c(C(C)(C)C)cc([N+](=O)[O-])c(C)c1[N+](=O)[O-] | 0.54% (inactive) | –
73 | O=[N+]([O-])c1ccc(F)c([N+](=O)[O-])c1 | – | 34.7 µM (active)
74 | CC1(C)[C@H](C=C(Cl)Cl)[C@@H]1C(=O)O[C@@H](C#N)c1cccc(Oc2ccccc2)c1 | 1.7% (inactive) | –
75 | CCCCCC[N+](=O)[O-] | 3.34% (inactive) | –
76 | CCC(Cl)CCl (stereo not given) | -0.973% (inactive) | –
77 | COC(=O)c1cncn1C(C)c1ccccc1 (stereo not given) | 1.49% [at 42.5 µM] (inactive) | –
78 | C=CC(=O)OCCCCO | -7.44% (inactive) | –
79 | ClP(Cl)(Cl)(Cl)Cl | 0.221% (inactive) | –
80 | CCCCN(N=O)C(=N)N[N+](=O)[O-] | -6.16% (inactive) | –
81 | Cc1cc(=O)[nH]o1 | 0.493% (inactive) | –
82 | O=[N+]([O-])c1cc(C(F)(F)F)cc([N+](=O)[O-])c1Cl | – | 34.5 µM (active)
83 | COc1cc(Cl)c(OC)cc1Cl | 5.94% (inactive) | –
84 | CC1C(=O)C[C@]2(C(C)C)C[C@H]12 (stereo not given in full) | 0.519% (inactive) | –
85 | CCBr | 2.46% (inactive) | –
86 | C/C=C/C=O | 3.74% (inactive) | –
87 | ClCc1cccc(Cl)c1 | -3.9% [at 42.5 µM] (inactive) | –
88 | CCn1cc[n+](C)c1 | – | inactive and 30.9 µM (active)
89 | CCCCCCCCCCOC(=O)c1ccccc1C(=O)OCCCCCCCCCC | -0.698% (inactive) | –
90 | Cc1ccc2ccccc2c1 | 0.502% (inactive) | –
91 | Brc1ccccc1 | -0.56% (inactive) | –
92 | C=CC(=O)OCC(C)O (stereo not given) | -1.32% (inactive) | –
93 | CC(C)N(CCC(C(N)=O)(c1ccccc1)c1ccccn1)C(C)C (stereo not given) | 0.0099% [at 42.5 µM] (inactive) | –
94 | CN1C(=O)C(O)N=C(c2ccccc2)c2cc(Cl)ccc21 (stereo not given) | -0.0156% (inactive) | –
95 | O=Cc1ccc(Cl)cc1Cl | 1.64% (inactive) | –
